Assay results taken from PubChem BioAssay AID463095 (Sanford-Burnham Center for Chemical Genomics, 2010).
The list shows a part of the results. The source made the active and inactive calls.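 The calls were made as follows: active = proliferation increase above 40% at any of the four tested concentrations; inactive = the rest.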

Experiment: inducers of beta-cell proliferation in MIN6, confirmation, MIN6 cells, mouse (AID 463095)

Structure (SMILES) | outcome
c1cc2c(cc1CCNC1CCCCCC1)OCO2 | inactive
COC(=O)COc1cc(C)cc2oc(=O)c3c(c12)CCCC3 | inactive
O=C(N/N=C/c1c(O)n(Cc2ccccc2)c(=O)[nH]c1=O)c1ccccc1 | inactive
